The source made the active and inactive calls. Cut-off read from the data, not from the text of the source: active = activation above about 85%; inactive = the rest.

In this experiment the target is Peroxisome proliferator-activated receptor gamma (Homo sapiens) (UniProt P37231). As to the kind of experiment: PPARg partial agonist activation, primary screen, cell-based, luciferase reporter, luminescence (AID 504452).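 Note: Cos-1 cells carrying PPARgamma and a response element luciferase reporter.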 Conditions: at 5 µM, stronger effect = higher value; activation (% of full agonist control): measured here: relative to full agonist control. For orientation: In a reporter assay the amount or activity of a reporter protein is the signal.
Peroxisome proliferator-activated receptor gamma (Homo sapiens), sequence (P37231 whole entry, looked up): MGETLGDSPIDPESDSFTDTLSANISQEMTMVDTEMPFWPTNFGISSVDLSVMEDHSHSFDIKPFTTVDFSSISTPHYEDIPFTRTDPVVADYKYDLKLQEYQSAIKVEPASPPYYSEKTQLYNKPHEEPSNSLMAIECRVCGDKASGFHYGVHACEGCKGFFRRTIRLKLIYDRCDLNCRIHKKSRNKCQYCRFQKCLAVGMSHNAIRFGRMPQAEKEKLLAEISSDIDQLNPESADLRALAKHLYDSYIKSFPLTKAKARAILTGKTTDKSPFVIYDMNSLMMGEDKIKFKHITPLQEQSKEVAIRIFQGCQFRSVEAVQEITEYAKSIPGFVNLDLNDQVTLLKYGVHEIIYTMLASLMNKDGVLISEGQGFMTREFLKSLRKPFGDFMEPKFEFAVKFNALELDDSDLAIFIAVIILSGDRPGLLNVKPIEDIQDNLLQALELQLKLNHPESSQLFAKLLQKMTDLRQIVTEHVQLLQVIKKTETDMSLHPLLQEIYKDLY
Consider `COc1cc(C2/C(=C(/O)c3ccccc3)C(=O)C(=O)N2c2ccccn2)ccc1O` (stereo unspecified), for which the activation (% of partial agonist control) is 57.6% (inactive) and the activation (% of full agonist control) is 26%.
In the same order, the values of `CCn1cc(C(=O)N2CCN(c3ccc(OC)cc3)CC2)c2cc(OC)c(OC)cc2c1=O` are 61% (inactive) and 27.6%.
In the same order, the values of `CCOc1cccc(/C(O)=C2/C(=O)C(=O)N(Cc3cccnc3)C2c2ccco2)c1` (stereo unspecified) are 68.2% (inactive) and 30.8%.
In the same order, the values of `COc1cc(CN2CCCC(N3CCN(c4ccc(F)cc4)CC3)C2)ccc1F` (stereo unspecified) are 69% (inactive) and 31.2%.
With `COC(=O)c1sc(N2C(=O)C(O)=C(C(=O)c3ccc(C)o3)C2c2ccc(F)cc2)nc1C` (stereo unspecified), the activation (% of full agonist control) was found to be 29.9% and the activation (% of partial agonist control) is 66.2% (inactive).
In the case of `Cc1c(-n2cc(C(=O)c3cc(F)ccc3O)cc(C#N)c2=O)c(=O)n(-c2ccccc2)n1C`, the activation (% of full agonist control) was determined as 43.7% and the activation (% of partial agonist control) was 96.7% (active).
The matching figures for `Cc1nc2ncccn2c1-c1csc(Nc2cccc(C(=O)O)c2)n1`: 33.5% and 74.2% (inactive).
In the same order, the values of `C[C@H](NC(=O)c1nc[nH]c1C(=O)N1CCc2ccccc2C1)C(=O)OCc1ccccc1` are 29.5% and 65.3% (inactive).
In the same order, the values of `CC(Oc1ccc(F)cc1)C(=O)Nc1cc(S(=O)(=O)N2CCOCC2)ccc1N1CCCC1` (stereo unspecified) are 33.9% and 75.1% (inactive).
As to `Cc1cc(N2C(=O)C(O)=C(C(=O)c3ccc(C)o3)C2c2cccc(Oc3ccccc3)c2)no1` (stereo unspecified), the activation (% of partial agonist control) was 75.5% (inactive) and the activation (% of full agonist control) was found to be 34.1%.
Consider `O=S(=O)(NCC(c1ccc2c(c1)OCO2)N1CCOCC1)c1ccc(F)cc1` (stereo unspecified), for which the activation (% of full agonist control) came out at 35.4% and the activation (% of partial agonist control) is 78.4% (inactive).
The matching figures for `COc1ccccc1N1C(=O)C2C(c3ccc(F)cc3)NN(C(=O)c3ccc(C)cc3)C2C1=O` (stereo unspecified): 30.1% and 66.5% (inactive).
The matching figures for `COc1ccc(-c2cc(C(=O)NC(C)c3ccccn3)c3ccccc3n2)cc1OC` (stereo unspecified): 40.7% and 90.2% (active).
The matching figures for `COc1ccc(CCn2c(C)cc(C(=O)CN3C(=O)C(=O)N(C4CCCC4)C3=O)c2C)cc1OC`: 27.1% and 60% (inactive).
As to `COc1ccc(N2CCN(C(=O)CNC(=O)Cn3c(C)cc4ccccc4c3=O)CC2)cc1`, the activation (% of full agonist control) was found to be 33.3% and the activation (% of partial agonist control) is 73.7% (inactive).
The matching figures for `O=C(NC(Cc1ccccc1)C(=O)N1CCN(c2ccccc2O)CC1)c1ccccc1` (stereo unspecified): 40.7% and 90.2% (active).
In the same order, the values of `COc1ccccc1NC(=O)C(=O)c1cn(CC(=O)N2CCOCC2)c2ccccc12` are 42.3% and 93.5% (active).
On to `O=C(NCCCn1ccnc1)C(=O)NCC(c1ccco1)N1CCN(c2ccccc2)CC1` (stereo unspecified), for which the activation (% of partial agonist control) was 62.9% (inactive) and the activation (% of full agonist control) was 28.4%.
In the same order, the values of `Cc1ccc2nc(N3C(=O)C(O)=C(C(=O)c4ccco4)C3c3ccc(C)o3)sc2c1` (stereo unspecified) are 126% (active) and 56.8%.
The matching figures for `Cc1ccc(S(C)=O)cc1-n1c(=O)n(Cc2ccccc2)c(=O)c2[nH]cnc21` (stereo unspecified): 28.4% (inactive) and 12.8%.
In the same order, the values of `Cc1cc(C)c2nc(N3C(=O)C(O)=C(C(=O)c4ccco4)C3c3ccc(O)cc3)sc2c1` (stereo unspecified) are 89.1% (active) and 40.2%.
`O=C(Cc1cccs1)N1CCCC(c2nc3c(nnn3Cc3ccc(F)cc3)c(=O)[nH]2)C1` (stereo unspecified): the activation (% of partial agonist control) is 72.5% (inactive) and the activation (% of full agonist control) amounted to 32.7%.
The matching figures for `Cc1ccc(S(=O)(=O)Nc2ccccc2F)cc1C(=O)N1CCN(c2ccccc2O)CC1`: 73% (inactive) and 33%.
As for `O=c1[nH]c2cc3c(cc2cc1CN(Cc1ccccc1)Cc1nnnn1Cc1ccco1)OCCO3`, the activation (% of partial agonist control) is 77.6% (inactive) and the activation (% of full agonist control) amounted to 35.1%.
In the same order, the values of `CC(=O)c1cccc(NC(=O)CSc2nc(=O)n(CCN3CCOCC3)c3c2CCCC3)c1` are 80.2% (inactive) and 36.2%.
On to `CC(Oc1ccc(F)cc1)C(=O)Nc1cc(S(=O)(=O)N2CCOCC2)ccc1N1CCCCC1` (stereo unspecified), for which the activation (% of partial agonist control) was 74.8% (inactive) and the activation (% of full agonist control) turned out to be 33.8%.
In the same order, the values of `CCOc1ccc(CN2CCN(Cc3cccc4nonc34)CC2CCO)cc1` (stereo unspecified) are 99.4% (active) and 44.9%.
The matching figures for `CC(=O)N1CCN(C(=O)c2ccccc2NS(=O)(=O)c2ccc(F)cc2)CC1`: 67.6% (inactive) and 30.5%.
As for `CC(Oc1cccc(Cl)c1)C(=O)Nc1ccc(N2CCOCC2)cc1N1CCOCC1` (stereo unspecified), the activation (% of full agonist control) came to 33.2% and the activation (% of partial agonist control) is 73.5% (inactive).
Turning to `O=C(Cc1ccccc1)n1nc(-c2ccco2)nc1SCc1ccccc1`, the activation (% of partial agonist control) is 81.8% (inactive) and the activation (% of full agonist control) amounted to 37%.
`COc1ccc2c(c1)c(=O)c(C(=O)c1ccc(Cl)cc1)cn2CC(=O)Nc1ccc(F)cc1`: the activation (% of full agonist control) was determined as 32% and the activation (% of partial agonist control) was 70.9% (inactive).
The matching figures for `O=C1C(=O)N(CC2CCCO2)C(c2ccco2)/C1=C(/O)c1ccc(F)cc1` (stereo unspecified): 15% and 33.1% (inactive).
Turning to `CN(C(=O)CS(=O)(=O)c1cn(CC(=O)N2CCCC2)c2ccccc12)c1ccccc1`, the activation (% of full agonist control) stood at 24.5% and the activation (% of partial agonist control) was 54.2% (inactive).

Source of the values: PubChem BioAssay AID504452 (The Scripps Research Institute Molecular Screening Center, 2011).
